Assay results as given in PubChem BioAssay (NCATS).
Records with an inconclusive call do not appear. Calls of active or inactive are those of the source. Unless noted, the call rests on the fitted dose curve; in most records, active means well fitted curve in the direction sought with a large enough effect; inconclusive means small, poorly fitted or top-dose-only effect, or another doubt; inactive means no such curve, though single readings can be large; an effect the other way counts as inactive or inconclusive.

Columns and labels:
[1] = Validation screen for small molecules that induce DNA re-replication in MCF 10A normal breast cells (AID 463097); settings: MCF 10A cells, DNA re-replication phenotype imaging; series mostly up to 46.1 µM; further: nearly all actives have a fitted effect of over 60% in size
Procedure, shortened: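 Read-out is Hoechst total nuclear intensity by fluorescence scanning imager, flagging increased high-DNA-content nuclei. Compounds were incubated with MCF 10A cells for 48 hr (37 C, 5% CO2) before 40 min staining.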

[2] = Quantitative high throughput screen for delayed death inhibitors of the malarial parasite plastid, 96 hour incubation (AID 488745); settings: Plasmodium falciparum growth; series mostly up to 28.7 µM;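 further: luciferase-expressing P. falciparum in erythrocytes at 2% hematocrit and 0.1% parasitemia; nearly all actives have a fitted effect of over 70% in size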
Procedure, shortened: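 Growth of reporter-bearing P. falciparum in red cells is measured after 96 h with compound, covering two erythrocytic cycles. Luminescence from the integrated luciferase serves as the growth signal.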

[3] = Quantitative high throughput screen for delayed death inhibitors of the malarial parasite plastid, 48 hour incubation (AID 488752); settings: Plasmodium falciparum growth; series mostly up to 28.7 µM; further: nearly all actives have a fitted effect of over 65% in size
Procedure, shortened: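 One parasite generation (48 h, 37 C, 5% CO2) of luciferase-reporter P. falciparum in erythrocytes is run with test compound; decreased luminescence indicates inhibited growth.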

[4] = Cytometric Cell-Based qHTS for Inhibitors of the mTORC1 Signaling Pathway in MEF (Tsc2-/-, p53-/-) Cells (AID 2660); settings: mTORC1 pathway cytometry; series mostly up to 38.3 µM;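 further: percent of cells above a phospho-rpS6 to PI ratio cutoff in each well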
Procedure, shortened: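 Readout: Alexa-488 phospho-rpS6 (Ser235/236) intensity divided by PI intensity, thresholded against 7.5 nM rapamycin wells and reported as % positive cells. PI cell count served as the viability measure. Compound exposure was 24 hrs at 37 degree Celsius.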

[5] = High Content Imaging Cell-Based qHTS for Inhibitors of the mTORC1 Signaling Pathway in MEF (Tsc2-/-, p53-/-) Cells (AID 2666); settings: at 38.3 µM (top of the series);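 further: percent of cells scored positive for phospho-rpS6 Ser235/236 immunostaining by imaging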
Procedure, shortened: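 Read-out: % positive cells per well, with thresholds from highest- and lowest-signal wells, based on phospho-rpS6 (Ser235/236) intensity normalized to Hoechst nuclear stain. Cells: Tsc2-/-, p53-/- MEFs carrying empty vector; compound 24 hrs, 37 degree Celsius.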

[6] = target: Ubiquitin carboxyl-terminal hydrolase 2 (Homo sapiens) (UniProt O75604); assay: qHTS Validation Assay for Inhibitors of Ubiquitin-specific Protease USP2a Using CHOP2 as the Reporter (AID 463106); settings: USP2a cleavage of CHOP2 reporter, enzymatic; series mostly up to 38.3 µM
Procedure, shortened: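 USP2 core (10nM final) was preincubated with compound for 30min at RT in 20mM Tris-HCl pH 8.0, 2mM CaCl2, 2mM beta-mercaptoethanol, 0.05% CHAPS. Ub-CHOP2 and reporter substrate (25nM each) were added, and fluorescence (Ex 485/Em 531nm) was read after 60min.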

[7] = target: DNA polymerase III PolC-type (Bacillus subtilis (strain 168)) (UniProt P13267); assay: qHTS Validation Assay for the Inhibitors of DNA Replication in Gram-Positive Bacteria (AID 485295); settings: Gram-positive bacterial DNA replication assay; series mostly up to 57.1 µM;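 further: reconstituted holoenzyme with PolC plus beta clamp SSB and primase; PicoGreen fluorescence of double-stranded DNA made on primed circular M13 template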
Method: B Subtilis DNA polymerase III holoenzyme complex was assayed for DNA production by fluorescent detection of the double-stranded DNA product with PicoGreen dye. The holoenzyme complex was reconstituted from the following purified protein components: DNA Polymerase III, beta subunit processivity factor, SSB single-stranded DNA binding protein, and Primase. Single-stranded, circular M13Gori was used as a substrate with dNTPs and NTPs also supplied to the substrate reagent. Compounds from the NCGC collection were incubated with the holoenzyme mixture for […] at room temperature to allow binding to occur, and then the reaction was started by the addition of substrate. After 30 min incubation at room temperature, PicoGreen solution containing EDTA was added to stop the reaction and to visualize the double-stranded DNA produced. Reaction progress was measured in a ViewLux CCD imager in fluorescence intensity mode by using 480 nm excitation and 540 nm emission filter set.
1. Thaw screening compounds.
2. Label assay plates. […]
2. Prepare sufficient quantities of Enzyme, Substrate and PicoGreen Quench mixes (according to Table II). […]
dispenser such as a Multidrop or uFill). Keep plates in the dark or stacked until ready to read fluorescence.
8. Read fluorescence intensity of plates on plate reader using "Fluorescein (Ex 485 nm/ Em 535 nm, 0.1s)" setting.

[8] = target: Tumor susceptibility gene 101 protein (Homo sapiens) (UniProt Q99816); assay: qHTS Validation Assay for Iinhibitors of HIV-1 Budding by Blocking the Interaction of PTAP/TSG101 (AID 485342; calls by dose curve); settings: TSG101-PTAP binding, fluorescence polarization, 4-point titration; series mostly up to 115 µM
Text: NIH Molecular Libraries Probe Production Network [MLPCN]
NIH Chemical Genomics Center [NCGC]
PI Name: Dr. Eric Freed, NCI
Stages of the HIV-1 replication cycle, specifically virus assembly and release, provide underexploited targets for the development of novel antiviral inhibitors. The late stages of HIV-1 replication are mediated by the Gag precursor protein, Pr55Gag. Expression of Pr55Gag is both necessary and sufficient for the production of virus-like particles from Gag-expressing cells. The Gag protein hijacks key host proteins involved in endocytic machinery of the host cell to promote endosomal processing and viral budding. The budding process requires a direct interaction between a […] (PTAP) motif in the p6 domain of Gag and the cellular endosomal sorting protein known as Tsg101. […] A fluorescence anisotropy assay has been developed to quantitatively measure the PTAP-Tsg101 interaction which can be used to screen for inhibitors of this interaction. […]
Two uL of the Tsg101 binding domain in buffer (10 mM HEPES pH 7.5; 0.15 M NaCl, 0.01% Tween 20; 3 mM EDTA;0.1 mM TCEP) was dispensed into Greiner black MB 1536-well plates (final concentration 10 uM). […] Fluorescent polarization was determined using FITC excitation and polarized emission filters on a Perkin Elmer Viewlux. […]

[9] = qHTS Validation Assay to Find Inhibitors of Chronic Active B-Cell Receptor Signaling (AID 485345; active means well fitted curve in the direction sought with a large enough effect in the main read-out, with a control signal flat, not every such curve was filed as active); settings: ABC-DLBCL cells, chronic BCR signaling reporter, CBG luciferase; series mostly up to 46.1 µM
Procedure, shortened: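 TMD8 ABC-DLBCL cells with dox-inducible green luciferase–IκBα fusion and red native luciferase; compounds 46 uM–3 nM, 4 h at 37C with doxycycline in 0.5% FBS IMDM. Green/red ratio normalized to basal and 10 uM MG-132.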

[10] = target: Beta-2 adrenergic receptor (Homo sapiens) (UniProt P07550); assay: qHTS validation assay of beta-arrestin-biased ligands of beta2-adrenergic receptor (AID 485366); settings: cell-based beta-arrestin recruitment to ADRB2, qHTS; series mostly up to 46.1 µM
Procedure, shortened: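 Tango cells (recombinant beta2-AR with recombinant beta-arrestin; recruitment releases tTA driving luciferase) were treated with compounds titrated up to 46 microM for 18 hr at 37 degrees C. Luminescence gave %Activity, and concentration-response curves were curve-classified.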

Measured: outcome

Chain of Tumor susceptibility gene 101 protein (Homo sapiens) (Q99816 whole entry, looked up): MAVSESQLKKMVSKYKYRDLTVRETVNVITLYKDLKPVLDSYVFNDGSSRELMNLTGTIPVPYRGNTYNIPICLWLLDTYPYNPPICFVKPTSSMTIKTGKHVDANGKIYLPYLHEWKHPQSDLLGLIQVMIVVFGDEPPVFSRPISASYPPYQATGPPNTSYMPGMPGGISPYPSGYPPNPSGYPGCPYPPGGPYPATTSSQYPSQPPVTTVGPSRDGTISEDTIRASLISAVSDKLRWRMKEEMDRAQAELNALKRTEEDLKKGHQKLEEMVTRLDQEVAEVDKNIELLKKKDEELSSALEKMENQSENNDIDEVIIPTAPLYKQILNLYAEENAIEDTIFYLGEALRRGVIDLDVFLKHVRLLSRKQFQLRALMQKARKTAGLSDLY
Chain of Beta-2 adrenergic receptor (Homo sapiens) (P07550 whole entry, looked up): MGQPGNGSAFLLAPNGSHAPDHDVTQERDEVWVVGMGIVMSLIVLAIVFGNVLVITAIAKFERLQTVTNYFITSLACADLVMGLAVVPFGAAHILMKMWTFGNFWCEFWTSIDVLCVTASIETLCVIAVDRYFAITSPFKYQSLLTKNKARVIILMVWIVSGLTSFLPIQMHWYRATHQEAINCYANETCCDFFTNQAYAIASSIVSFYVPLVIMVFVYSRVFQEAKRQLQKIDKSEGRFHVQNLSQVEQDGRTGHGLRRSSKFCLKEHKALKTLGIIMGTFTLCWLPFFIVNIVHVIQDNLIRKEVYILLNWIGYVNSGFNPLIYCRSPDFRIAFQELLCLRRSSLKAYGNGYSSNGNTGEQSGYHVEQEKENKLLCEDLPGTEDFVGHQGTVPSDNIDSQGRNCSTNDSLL
Chain of DNA polymerase III PolC-type (Bacillus subtilis (strain 168)) (P13267 whole entry, looked up): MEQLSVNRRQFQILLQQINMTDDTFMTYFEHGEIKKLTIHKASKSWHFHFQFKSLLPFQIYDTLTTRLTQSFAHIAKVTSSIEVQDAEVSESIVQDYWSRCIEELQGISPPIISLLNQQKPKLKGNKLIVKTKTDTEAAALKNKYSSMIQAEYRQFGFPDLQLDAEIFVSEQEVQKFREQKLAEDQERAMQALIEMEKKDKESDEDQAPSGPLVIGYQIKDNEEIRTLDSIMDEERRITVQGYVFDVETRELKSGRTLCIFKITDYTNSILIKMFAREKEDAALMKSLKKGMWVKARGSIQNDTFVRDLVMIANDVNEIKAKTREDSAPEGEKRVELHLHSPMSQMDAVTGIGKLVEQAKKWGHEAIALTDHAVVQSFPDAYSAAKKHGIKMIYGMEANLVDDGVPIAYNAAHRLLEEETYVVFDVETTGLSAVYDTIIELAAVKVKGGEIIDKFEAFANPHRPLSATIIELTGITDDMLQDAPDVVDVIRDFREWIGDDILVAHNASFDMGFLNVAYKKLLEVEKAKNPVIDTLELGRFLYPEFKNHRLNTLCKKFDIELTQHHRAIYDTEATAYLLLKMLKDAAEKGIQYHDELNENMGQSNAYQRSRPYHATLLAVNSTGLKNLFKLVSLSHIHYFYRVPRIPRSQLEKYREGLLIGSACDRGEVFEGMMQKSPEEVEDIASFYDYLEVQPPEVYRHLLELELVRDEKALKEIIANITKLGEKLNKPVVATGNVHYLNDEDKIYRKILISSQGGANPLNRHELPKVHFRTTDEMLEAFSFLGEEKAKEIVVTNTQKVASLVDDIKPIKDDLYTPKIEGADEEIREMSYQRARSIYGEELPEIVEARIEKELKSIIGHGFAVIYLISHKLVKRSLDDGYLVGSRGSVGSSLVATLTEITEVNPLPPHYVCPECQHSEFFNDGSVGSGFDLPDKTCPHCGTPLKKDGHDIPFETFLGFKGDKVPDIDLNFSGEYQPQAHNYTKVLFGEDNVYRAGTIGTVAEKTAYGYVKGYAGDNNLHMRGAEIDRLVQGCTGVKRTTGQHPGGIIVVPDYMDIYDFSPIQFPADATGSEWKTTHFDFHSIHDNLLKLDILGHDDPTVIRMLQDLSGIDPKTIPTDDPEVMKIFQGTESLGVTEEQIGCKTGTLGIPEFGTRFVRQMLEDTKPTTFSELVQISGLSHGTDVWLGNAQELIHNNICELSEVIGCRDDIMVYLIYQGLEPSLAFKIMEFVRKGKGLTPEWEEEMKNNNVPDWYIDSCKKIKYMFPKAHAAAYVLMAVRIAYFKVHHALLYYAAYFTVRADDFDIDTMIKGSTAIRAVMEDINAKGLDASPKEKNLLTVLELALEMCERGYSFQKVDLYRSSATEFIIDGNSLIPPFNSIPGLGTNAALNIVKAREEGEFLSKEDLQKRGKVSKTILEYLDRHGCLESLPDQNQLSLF
Chain of Ubiquitin carboxyl-terminal hydrolase 2 (Homo sapiens) (O75604 whole entry, looked up): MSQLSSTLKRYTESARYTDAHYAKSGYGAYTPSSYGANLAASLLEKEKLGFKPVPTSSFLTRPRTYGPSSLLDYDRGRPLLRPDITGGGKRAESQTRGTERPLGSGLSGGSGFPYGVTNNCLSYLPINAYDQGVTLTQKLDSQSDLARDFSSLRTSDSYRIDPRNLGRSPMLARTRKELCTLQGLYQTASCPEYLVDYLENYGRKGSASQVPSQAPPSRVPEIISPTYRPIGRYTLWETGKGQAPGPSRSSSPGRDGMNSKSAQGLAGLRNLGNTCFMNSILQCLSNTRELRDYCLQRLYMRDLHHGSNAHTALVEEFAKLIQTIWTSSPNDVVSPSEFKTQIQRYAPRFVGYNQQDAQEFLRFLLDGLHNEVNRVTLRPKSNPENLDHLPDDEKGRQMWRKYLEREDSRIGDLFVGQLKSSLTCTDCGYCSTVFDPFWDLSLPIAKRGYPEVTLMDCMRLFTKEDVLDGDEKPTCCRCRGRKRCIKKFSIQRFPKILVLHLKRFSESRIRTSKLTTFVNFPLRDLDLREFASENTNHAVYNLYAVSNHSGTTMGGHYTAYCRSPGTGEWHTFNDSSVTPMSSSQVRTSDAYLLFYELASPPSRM

Cc1cc(C)c(NC(=O)C[C@H](CC(=O)O)c2cccc3ccccc23)c(C(=O)N2CCC3(CCCC3)CC2)c1
inactive: [1] | [2] | [3]

O=c1[nH]c(=O)n([C@H]2C[C@H](O)[C@@H](CO)O2)cc1/C=C/Br
inactive: [1] | [3]

C[C@@](Cc1ccc(O)c(O)c1)(NN)C(=O)O
inactive: [1]

O=C(NCCNCC(O)COc1ccc(O)cc1)N1CCOCC1 (configuration not stated)
inactive: [1] | [2] | [3]

Oc1ccc(/C=C/c2cc(O)cc(O)c2)cc1
not listed: [2] | [3]
inactive: all other assays above
